Measured values reported in PubChem BioAssay (NCI).
About 83,000 compounds went through this panel and 20% of them were active in at least one assay; those are over-represented in the sample as a whole.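 Cells were grown in 96-well plates and exposed to the test compound at a single concentration for 48 hours; results are reported as percent growth, with values below 10 considered active.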 The source made the active and inactive calls.

Key:
Assay in all cases: NCI-60 one-dose screen, 48 h (100 = growth as untreated, 0 = no growth, -100 = all killed)
Conditions in all cases: 10 µM unless noted
HCT-15 colon = test system: HCT-15 colon
HT29 colon = test system: HT29 colon
SNB-75 CNS = test system: SNB-75 CNS
SNB-19 CNS = test system: SNB-19 CNS
U251 CNS = test system: U251 CNS
PC-3 prostate = test system: PC-3 prostate
UACC-62 melanoma = test system: UACC-62 melanoma
LOX IMVI melanoma = test system: LOX IMVI melanoma
SK-MEL-28 melanoma = test system: SK-MEL-28 melanoma
SK-MEL-5 melanoma = test system: SK-MEL-5 melanoma

Measured: growth

CCCCN(Cc1ccc(C(=O)NO)cc1)C(=O)Nc1ccc(OCCCCCCCCCn2cc(CCCCC(=O)N[C@H](C(=O)N3C[C@H](O)C[C@H]3C(=O)NCc3ccc(-c4scnc4C)cc3)C(C)(C)C)nn2)cc1
inactive: HCT-15 colon 88.7% | HT29 colon 19.8% | SNB-75 CNS 34.6% | SNB-19 CNS 29.5% | U251 CNS 34.8% | PC-3 prostate 27.8% | UACC-62 melanoma 35.9% | LOX IMVI melanoma 23.2% | SK-MEL-28 melanoma 62.8%

CCCCOc1nc2ccc(Cl)cc2cc1/C=C/C(=O)/C=C1/CC(c2cc3cc(Cl)ccc3nc2OCCCC)Nc2ccccc2N1 (stereo not drawn)
inactive: HCT-15 colon 94.1% | HT29 colon 101% | SNB-75 CNS 86.2% | SNB-19 CNS 99.1% | U251 CNS 96.4% | PC-3 prostate 91.6% | UACC-62 melanoma 89.1% | LOX IMVI melanoma 94.4% | SK-MEL-28 melanoma 105%

Cc1cnc(Nc2ccc(N3CCN(C)CC3)cc2)nc1Nc1ccc(Cl)c(NS(=O)(=O)C(C)(C)C)c1
inactive: SNB-19 CNS 53.1% | U251 CNS 24.2% | PC-3 prostate 39.4% | SK-MEL-28 melanoma 35.2%
active: HCT-15 colon 4.29% | HT29 colon -31.1% | SNB-75 CNS -36.8% | SK-MEL-5 melanoma -8.43% | LOX IMVI melanoma -84.4%

Clc1ccc2c(NCCCN3CCN(c4nc(N5CCOCC5)nc5ccccc45)CC3)ccnc2c1
active: HCT-15 colon -32.8% | HT29 colon -19.2% | U251 CNS -14.3% | SK-MEL-5 melanoma -96.8% | SK-MEL-28 melanoma -85%
inactive: SNB-75 CNS 89.4% | SNB-19 CNS 21.7% | PC-3 prostate 37.5%

C=CCO[C@H]1CO[C@H]2[C@@H]1OC[C@@H]2Oc1ccc(Nc2ccnc(Nc3ccc(O[C@H]4CO[C@H]5[C@@H]4OC[C@@H]5OCC=C)c(Cl)c3)n2)cc1Cl
active: HCT-15 colon -78.5% | HT29 colon -5.18% | SNB-75 CNS 0.0674% | SNB-19 CNS -90.3% | U251 CNS -59.5% | LOX IMVI melanoma -95% | SK-MEL-28 melanoma -80.3%
inactive: PC-3 prostate 14%

COc1ccc(-c2nc3sccn3c2/C=C/C(=O)c2c[nH]c3ccccc23)cc1
inactive: HCT-15 colon 60.5% | HT29 colon 79.7% | SNB-75 CNS 39.1% | SNB-19 CNS 92.2% | U251 CNS 46.2% | SK-MEL-5 melanoma 58.8% | UACC-62 melanoma 76.1% | LOX IMVI melanoma 37.5% | SK-MEL-28 melanoma 76.7%

CC1=CC(=O)C(C(C)C)=CC1=Nc1cc(Br)c(O)c(Br)c1
inactive: HCT-15 colon 21% | HT29 colon 66.2% | SNB-75 CNS 27.1% | SNB-19 CNS 42.1% | SK-MEL-5 melanoma 13.9% | UACC-62 melanoma 22.7% | LOX IMVI melanoma 24% | SK-MEL-28 melanoma 42.6%
active: U251 CNS 5.45%

COc1ccc(-c2cc(-c3ccc(Nc4nc(Nc5ccccc5)nc(Nc5ccc(Cl)cc5)n4)cc3)nc(N)n2)cc1
inactive: HCT-15 colon 76.6% | HT29 colon 52% | SNB-75 CNS 55.6% | SNB-19 CNS 68.7% | U251 CNS 24.7% | SK-MEL-5 melanoma 60.7% | UACC-62 melanoma 58.8% | LOX IMVI melanoma 55% | SK-MEL-28 melanoma 84.8%

CC(C)c1ccc(NC(=O)Cc2ccc(Nc3ncnc4cc(-c5cnn(CCN(C)C)c5)ccc34)cc2)cc1
active: HCT-15 colon -53.1% [30 µM] | HT29 colon -45.4% [30 µM] | SNB-75 CNS -82.6% [30 µM] | SNB-19 CNS -86.1% [30 µM] | U251 CNS -65.7% [30 µM] | PC-3 prostate -78.1% [30 µM] | LOX IMVI melanoma -65.1% [30 µM] | SK-MEL-28 melanoma -82.2% [30 µM]

COc1ccc(/C(C)=C(\c2ccc(Cl)cc2)c2ccc(OCCN3CCCCCC3)cc2)cc1F
active: HCT-15 colon -23.9% | LOX IMVI melanoma -47%
inactive: HT29 colon 10% | SNB-75 CNS 75.6% | SNB-19 CNS 65.9% | U251 CNS 39.8% | PC-3 prostate 41% | UACC-62 melanoma 48.2% | SK-MEL-28 melanoma 26%

Cc1cn(C2CCCCC2)c(=O)[nH]c1=O
inactive: HCT-15 colon 99.2% | HT29 colon 96% | SNB-75 CNS 94.4% | SNB-19 CNS 114% | U251 CNS 108% | SK-MEL-5 melanoma 105% | UACC-62 melanoma 109% | LOX IMVI melanoma 111% | SK-MEL-28 melanoma 109%

CCCCC1COc2cccc3c(SCC(=O)N(C)c4cccc(Cl)c4)cc[n+]1c23 (stereo not drawn)
inactive: HCT-15 colon 101% | HT29 colon 100% | SNB-75 CNS 137% | SNB-19 CNS 98.7% | U251 CNS 112% | PC-3 prostate 106% | UACC-62 melanoma 101% | LOX IMVI melanoma 102% | SK-MEL-28 melanoma 106%

C=C1C(=O)O[C@H]2[C@H]1CC/C(COC(=O)/C=C\C(=O)NCc1ccc(Cn3c(=O)sn(-c4ccc(OC)cc4)c3=O)cc1)=C\CC[C@@]1(C)O[C@@H]21
active: HCT-15 colon -58.1% | HT29 colon -22.9% | SNB-75 CNS -57.8% | SNB-19 CNS 7.17% | U251 CNS -60.3% | PC-3 prostate -58% | UACC-62 melanoma -99.6% | LOX IMVI melanoma -88.6% | SK-MEL-28 melanoma -92%

O=C(CCc1nc(-c2cccc(Cl)c2)no1)Nc1ccccn1
inactive: HCT-15 colon 95.2% | HT29 colon 106% | SNB-75 CNS 93.7% | SNB-19 CNS 97.6% | U251 CNS 111% | PC-3 prostate 97.4% | UACC-62 melanoma 91% | LOX IMVI melanoma 97.3% | SK-MEL-28 melanoma 99.5%
